The values that follow come from the supplement of paper PMC6518042.

Structures are written as SMILES. Unmarked numbers belong to inactive results.

One experiment concerns Pectobacterium parmentieri SCC3193. Kind of experiment: DuctApe activity index (growth/respiration on compound as sole nutrient source, blank-subtracted) (activity index (0-3)); higher = stronger utilization of the compound, active = 3 or more. The conditions noted are these: nutrient role (plate category): carbon. As to the method:
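Biolog Phenotype Microarray plates PM1, PM2A (carbon), PM3 (nitrogen) and PM4 (phosphorus/sulfur) inoculated with P. parmentieri SCC3193 in M9-C minimal salts medium with Biolog dye A, and read in the OmniLog for 46 h. Each well was tested in triplicate and the experiment was run twice. DuctApe computed a blank-subtracted activity index (AV, 0-3) from the mean curves; growth is positive at AV >= 3 and negative at AV <= 2.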
Take `OC[C@@H](O)[C@@H](O[C@H]1O[C@H](CO)[C@@H](O)[C@H](O)[C@H]1O)[C@H](O)[C@@H](O)CO` [Maltitol]: the DuctApe activity index was 0.

On to `C/C(=C/C(=O)O)C(=O)O` [Citraconic acid], for which the DuctApe activity index was 0.

Consider `O=C(O)[C@@H]1C[C@@H](O)CN1` [Hydroxy-L-Proline], for which the DuctApe activity index is 0.

Regarding `CC(=O)CC(=O)O` [Acetoacetic acid], the DuctApe activity index was 0.

With `CO[C@H]1O[C@H](CO)[C@H](O)[C@H](O)[C@H]1O` [a-Methyl-D-Galactoside], the DuctApe activity index was 3 (active).

Turning to `OCc1ccccc1O[C@@H]1O[C@H](CO)[C@@H](O)[C@H](O)[C@H]1O` [Salicin], the DuctApe activity index was 3 (active).

With `CCC(=O)C(=O)O` [a-Ketobutyric acid], the DuctApe activity index was 0.

Turning to `O=C(O)C[C@H](O)C(=O)O` [L-Malic acid], the DuctApe activity index is 3 (active).

Regarding `C[C@@H](O)CC(=O)O` [b-Hydroxybutyric acid], the DuctApe activity index was 0.

For `C[C@@H](O)[C@H](O)[C@H](O)[C@@H](O)C=O` [D-Fucose], the DuctApe activity index was 0.

`CCCC(=O)C(=O)O` [a-Keto-Valeric acid]: the DuctApe activity index was 0.

`CC1OC(O)C(O)C(O)C1O` [L-Fucose]: the DuctApe activity index is 0.

In the case of `N[C@@H](C(=O)O)[C@@H](O)[C@H](O)[C@H](O)CO` [D-Glucosaminic acid], the DuctApe activity index is 0.

Regarding `OC[C@H]1O[C@H](O[C@H]2[C@H](O)[C@@H](O)[C@H](O)O[C@@H]2CO)[C@H](O)[C@@H](O)[C@@H]1O` [Maltose], the DuctApe activity index was 1.

In the case of `O=C(O)CCCCCCCCC(=O)O` [Sebacic acid], the DuctApe activity index is 0.

`OC[C@@H](O)[C@@H](O)[C@H](O)[C@H](O)CO` [D-Mannitol]: the DuctApe activity index was 3 (active).

As to `OC[C@@H](O)C(O)[C@H](O)CO` [D-Arabitol], the DuctApe activity index is 0.

In the case of `CCC(=O)O` [Propionic acid], the DuctApe activity index was 0.

Turning to `OCC1(O)OC[C@H](O)[C@@H](O)[C@@H]1O` (stereo partly drawn) [L-Sorbose], the DuctApe activity index was 0.

`O=C(O)[C@@H](O)[C@@H](O)[C@H](O)[C@@H](O)C(=O)O` [D-Saccharic acid]: the DuctApe activity index was 3 (active).

Regarding `O=C(O)[C@@H](O)[C@H](O)[C@H](O)[C@@H](O)C(=O)O` [Mucic acid], the DuctApe activity index was 3 (active).

`CCCCCCCC/C=C\CCCCCCCC(=O)OCCOCC(OCCO)C1OCC(OCCO)C1OCCO` (stereo not drawn) [Tween 80]: the DuctApe activity index is 0.

For `O=C(O)CC(CC(=O)O)C(=O)O` [Tricarballylic acid], the DuctApe activity index is 0.

Staying with this experiment, now noted: nutrient role (plate category): nitrogen.
On to `C[C@H](N)C(=O)N[C@@H](CC(=O)O)C(=O)O`, for which the DuctApe activity index was 1.

As to `Oc1nc(O)c2nc(O)[nH]c2n1` [Uric acid], the DuctApe activity index was 0.

In the case of `NC=O` [Formamide], the DuctApe activity index was 0.

In the case of `NC(=O)C[C@@H](N)C(=O)O` [D-Asparagine], the DuctApe activity index is 1.

Turning to `C[C@H](N)C(=O)N[C@@H](CCC(N)=O)C(=O)O`, the DuctApe activity index is 1.

As to `O=c1[nH]c(=O)c2nc[nH]c2[nH]1` [Xanthine], the DuctApe activity index was 3 (active).

On to `CCCCN` [N-Butylamine], for which the DuctApe activity index is 0.

Still in this experiment, the particulars now being: nutrient role (plate category): phosphate & sulphur.
`NCCS(=O)O` [Hypotaurine]: the DuctApe activity index was 1.

On to `NCCS(=O)(=O)O` [Taurine], for which the DuctApe activity index is 1.

For the compound `N[C@@H](CCC(=O)N[C@@H](CS)C(=O)NCC(=O)O)C(=O)O` [Glutathione], the DuctApe activity index was 1.

With `CCCCS(=O)(=O)O` [Butane Sulfonic acid], the DuctApe activity index was 1.

For `Cc1cn([C@H]2C[C@H](OP(=O)(O)O)[C@@H](CO)O2)c(=O)[nH]c1=O` [Thymidine 3`-Monophosphate], the DuctApe activity index was 2.

Turning to `NCCS` [Cysteamine], the DuctApe activity index is 1.

On to `N[C@@H](COP(=O)(O)O)C(=O)O` [O-Phospho-L-Serine], for which the DuctApe activity index was 2.

With `O=C(O)CP(=O)(O)O` [Phosphono Acetic acid], the DuctApe activity index is 0.
